According to ChEMBL document CHEMBL3988442, “University of Dundee, Small-Polar-MMV Screening Library” (2021):
Out of some 48,000 compounds screened, about 13,000 (27%) showed an effect of 50% or more. This is one part of the list.

The molecules below were run on Wolbachia pipientis (assay: Anti-Wolbachia Cell-Based Screen). Conditions: 5 µM.
Assay type: functional
Set-up: scale not given: in the data most compounds retested in dose-response had high values

SMILES	Percent Effect
O=C(O)C(F)(F)F.O=C(O)C(F)(F)F.O=C1[C@H]2CN(C3CCOCC3)C[C@H]2CN1Cc1ccncc1	-10.38%
CC(C)COC(=O)N1CCC2(CCNC2)C1.Cl (centres undefined)	-11.51%
COCCNC(=O)C[C@@H]1COC[C@H]2CN(Cc3cccnc3)C[C@@H]12	116.3%
CCOCCN1C[C@@H]2CCCO[C@@H]2[C@H](NC(=O)c2cnoc2C)C1.O=C(O)C(F)(F)F	102.3%
Cc1noc(C)c1CN1CCOC2(CCCN(c3nccs3)C2)C1 (centres undefined)	-30.09%
CCn1ccnc1CN1CCCN(C(=O)Cc2ccc(C)s2)CC1	99.83%
O=C(C[C@@H]1COC[C@H]2CN(Cc3cccnc3)C[C@@H]12)NCC1CC1.O=C(O)C(F)(F)F.O=C(O)C(F)(F)F	115.9%
Cc1cccc(CN2CCC3(CCCN(CC(=O)N(C)C)C3)C2)n1.O=C(O)C(F)(F)F (centres undefined)	2.241%
Cc1ccnc(CC(C)N(C)Cc2ccc3c(c2)CCO3)c1 (centres undefined)	8.665%
Cc1oncc1C(=O)N[C@@H]1CN(C2CCC2)C[C@@H]2CCCO[C@@H]21.O=C(O)C(F)(F)F	88.41%
CC[C@@H]1N(Cc2ccncc2)CCC[C@]12CCC(=O)N2CCOC.O=C(O)C(F)(F)F.O=C(O)C(F)(F)F	102.9%
CN1CCCCC1c1ccc(-n2ccnc2)nc1 (centres undefined)	128%
Cc1nc(CC(=O)N2CCN(Cc3ccc(C#N)cc3)CC2)cs1	-1.564%
CNc1nccnc1C1CCN(C(C)C)CC1	92.81%
Cc1nc(CN2CCN(C(=O)COc3c(C)ccc(C)c3C)CC2)no1	0.1735%
O=C(O)C(F)(F)F.O=C(O)C(F)(F)F.O=C(O)C(F)(F)F.c1cc(CN2CCN3C[C@H](Oc4cncnc4)C[C@H]3C2)ccn1	106.9%
COCCN1CCC12CCN(C(=O)c1ccc(C)nc1)C2.O=C(O)C(F)(F)F (centres undefined)	107.4%
CC(C)C(=O)N1C[C@H]2CCCN[C@H]2C1.Cl	-7.068%
c1csc(CN2CC[C@H]3C[C@H](c4ccncn4)O[C@@H]3C2)c1	13.32%
Cc1csc(CN2CC[C@H]3C[C@H](c4ccncn4)O[C@@H]3C2)n1	0.9996%
CC(C)(C)n1cc(C2=CCN(CCN3CCCCCC3)CC2)cn1	-14.66%

SMILES	Percent Effect
Cc1ccccc1CC(=O)N1CCN(C2CCOC2=O)CC1 (centres undefined)	5.646%
Cc1cc(CN2CC[C@H]3C[C@H](c4nc(C5CC5)cs4)O[C@@H]3C2)no1	106.7%
CC(=O)NC(C)C(=O)NCc1ccc(N2CCNC(=O)C2)cc1 (centres undefined)	100.5%
COCCN1CCO[C@@H]2CN(S(=O)(=O)c3cccnc3)C[C@@H]2C1.O=C(O)C(F)(F)F.O=C(O)C(F)(F)F	120.4%
COCCCN1CCCCC12CC(=O)N(Cc1ccccn1)C2 (centres undefined)	-0.9294%
Cc1noc(C)c1CN1CC[C@H]2OCC[C@@]2(C(=O)N2CCCO2)C1.O=C(O)C(F)(F)F	-1.065%
COCCN1C[C@@H]2COC[C@@H](CC(=O)NCc3cccnc3)[C@@H]2C1.O=C(O)C(F)(F)F.O=C(O)C(F)(F)F	24.5%
CCN1CCOCC2(C1)CN(C(=O)c1c(C)noc1C)CCO2 (centres undefined)	103.8%
CN(C)C(=O)[C@H]1CC[C@@H]2[C@@H](CCN2Cc2ccccn2)O1.O=C(O)C(F)(F)F.O=C(O)C(F)(F)F	1.437%
Cc1n[nH]c2c1C(c1ccc3c(c1)OCO3)SCC(=O)N2 (centres undefined)	118.8%
CNC(=O)[C@H]1C[C@@H]2CCN(Cc3ccncc3)C[C@H]2O1.O=C(O)C(F)(F)F.O=C(O)C(F)(F)F	103.5%
CN(C)c1ncc2c(c1C(=O)O)CCN(Cc1ccco1)C2.O=C(O)C(F)(F)F.O=C(O)C(F)(F)F	87.52%
Cc1nc(CN2CC[C@H]3[C@H]2CCN3c2ncccn2)cs1.O=C(O)C(F)(F)F.O=C(O)C(F)(F)F.O=C(O)C(F)(F)F	-7.266%
c1cc(CN2CCOC3(CCCC3)C2)no1	-7.47%
CCc1noc(C(C)N2CCNCC2)n1 (centres undefined)	13%
O=C(O)C(F)(F)F.O=C(O)C(F)(F)F.O=C1N(c2ccsc2)CCC12CCCN(Cc1cccnc1)C2 (centres undefined)	4.008%
Cn1cc(CN2CCC3(CC2)C(=O)Nc2ccccc23)cn1.O=C(O)C(F)(F)F	-7.765%
Cn1nc(CN2CCCCC(N)C2)c2c(Cl)cccc21 (centres undefined)	-4.304%
CCCS(=O)(=O)N1CCOC2(CCCN(Cc3ccccn3)C2)C1.O=C(O)C(F)(F)F (centres undefined)	106.1%
O=C(NCc1cccnc1)C1=NOC2(CCCN(CCO)C2)C1 (centres undefined)	6.778%
O=C1N(Cc2ccccn2)C[C@H]2CN(C3CCC3)CCN12	-6.605%

SMILES	Percent Effect
O=C(O)C(F)(F)F.O=C(O)C(F)(F)F.O=C(O)C(F)(F)F.O=C1N(c2cccnc2)CCC12CCCN(Cc1cccnc1)C2 (centres undefined)	-3.646%
N#Cc1cccc(CN2CCO[C@@H]3CNC[C@@H]32)c1	-0.4846%
COCC(=O)NC[C@H]1C[C@@H]2CCN1C[C@@H]2CN(C)c1ccccc1	-6.027%
O=S(=O)(c1cccc(Cl)c1)N1C[C@@H]2CCN[C@@H]2C1	-5.104%
Cc1cc(CN2CC[C@H]3C(=O)N(c4ccsc4)CCO[C@H]3C2)no1.O=C(O)C(F)(F)F	-15.71%
COCCN1CCCC12CCCN(c1ncccn1)C2 (centres undefined)	-3.4%
O=C(O)C(F)(F)F.O=C(O)C(F)(F)F.O=C1[C@H]2CN(Cc3ccncc3)C[C@H]2CN1c1cncnc1	-1.722%
Cc1nc(CN2C[C@@H]3CN(C(=O)Cc4ccccn4)C[C@@H]3C2)cs1.O=C(O)C(F)(F)F.O=C(O)C(F)(F)F	107.4%
COCC1CC2(CCN(c3cc(OC)ncn3)CC2)CN1C(C)C.O=C(O)C(F)(F)F (centres undefined)	103.7%
Cc1noc(C)c1CN1C[C@H](OCC(=O)N(C)C)[C@H]2COC[C@H]21.O=C(O)C(F)(F)F	-5.936%
COCC1CC2(CCN(c3cccc(C)n3)CC2)CN1C(C)C.O=C(O)C(F)(F)F.O=C(O)C(F)(F)F (centres undefined)	94.82%
c1cnc(NC[C@H]2OC[C@@H]3CCN(Cc4ccncc4)C[C@@H]32)nc1	115%
O=C(Nc1ccccc1)[C@H]1CN2CCC1C[C@@H]2Cn1cc(CO)nn1 (some centres undefined)	-4.286%
O=C(O)C(F)(F)F.O=C(O)C(F)(F)F.O=C1CO[C@@H]2CN(CC3CCOCC3)C[C@H]2N1Cc1ccncc1	87.76%
NC(=O)CN1CCCN(C(=O)Cc2ccc(F)c(Br)c2)CC1	-2.154%
CN(C)CCN1CCCC12CCN(C(=O)c1ccncc1)CC2.O=C(O)C(F)(F)F.O=C(O)C(F)(F)F	105%
NCC1(c2cccc(C(F)(F)F)c2)CCOCC1	-0.8853%
Cc1cccc(CN2C(=O)C[C@@H]3[C@@H]2CCN3Cc2ccsc2)n1.O=C(O)C(F)(F)F.O=C(O)C(F)(F)F	96.12%
Fc1ccc(CN2C[C@@H](OCc3ccccn3)[C@H]3COC[C@H]32)cc1.O=C(O)C(F)(F)F.O=C(O)C(F)(F)F	103%
Cc1nc(CN2CCO[C@H]3[C@@H](OCc4ccccn4)CC[C@@H]32)cs1.O=C(O)C(F)(F)F.O=C(O)C(F)(F)F	8%
Cc1cc(CN2CC[C@H]3OCC[C@@]3(C(=O)NC(C)C)C2)no1.O=C(O)C(F)(F)F	2.849%

SMILES	Percent Effect
COCCN1CCN(Cc2ccncc2)[C@H]2CS(=O)(=O)C[C@H]21	0.5994%
COCC1CN(c2ccc(C#N)c(Cl)c2)CCO1 (centres undefined)	-25.31%
CC[C@H]1CN2CC[C@H]1C[C@@H]2CNCc1ccc(N(C)C)cc1	11.9%
CNC(=O)[C@H]1C[C@@H]2CN(C(=O)c3ccc(C)nc3)C[C@@H]2N1C	-27.99%
Cc1nccc([C@@H]2C[C@@H]3CCN(Cc4cccs4)C[C@H]3O2)n1	0.9996%
CCCn1cc(C(=O)NCCS(N)(=O)=O)c2ccccc21	15.61%
CCOCC(=O)NC(C)Cc1ccccc1Br (centres undefined)	-9.65%
O=C(O)C(F)(F)F.O=C(O)C(F)(F)F.c1ccc(CO[C@@H]2C[C@H]3CN(c4ncccn4)CCN3C2)cc1	2.223%
Cc1ccc(CN2C[C@@H](OCc3ccccn3)[C@H]3COC[C@H]32)o1.O=C(O)C(F)(F)F.O=C(O)C(F)(F)F	91.93%
O=C(O)C(F)(F)F.O=C(O)C(F)(F)F.c1ccc(CO[C@H]2CO[C@@]3(CCN(Cc4ccoc4)C3)C2)nc1	-0.8411%
CC(Cc1c(F)cccc1F)NC(=O)Nc1cnn(CC(N)=O)c1 (centres undefined)	0.8263%
CCOCc1nc2c(c(N3CCN4CCCC4C3)n1)CCNCC2 (centres undefined)	3.786%
Cc1cc(C)nc(N2CCCC2c2cccnc2)n1 (centres undefined)	-35.57%
c1cnc(Nc2ccc(C3CCCCN3)cn2)cn1 (centres undefined)	123.5%
N#CC1(c2ccccc2)CCN(C(=O)CN2C(=O)CCNC2=O)CC1	-11.36%
CN1CCN(S(C)(=O)=O)Cc2cccnc21	126.5%
O=C(O)C(F)(F)F.O=C(O)C(F)(F)F.O=C(O)C(F)(F)F.c1cnc(NC[C@H]2OC[C@@H]3CCN(Cc4nccs4)C[C@@H]32)nc1	101%
COc1cccc(CC(C)NC(=O)NCCc2cccnc2)c1 (centres undefined)	-9.147%
O=C(Nc1cccnc1)[C@H]1COC[C@H]2CN(C3CCCC3)C[C@H]21.O=C(O)C(F)(F)F.O=C(O)C(F)(F)F	10.99%
CC[C@@H]1N(CC2CC2)CCC[C@]12CCC(=O)N2.O=C(O)C(F)(F)F	-18.87%
Cc1noc(C)c1CN1CC[C@@H]2O[C@@H](COCC(C)C)CC[C@@H]21.O=C(O)C(F)(F)F	-18.54%
